Most compounds without a hit are left out; they make up all but 11% or so of the library.
MCF10A rerep: A quantitative high throughput screen for small molecules that induce DNA re-replication in MCF 10a normal breast cells; Potency, µM (titrated, usually from 46.1 µM), without a hit: at the highest dose activity, positive = re-replication, actives largely listed as activators; 2.9% of 350,000 active; MCF 10A DNA re-replication, Hoechst nuclear intensity, 48 h; further: potency means the concentration at half of the fitted maximal effect; % of control where 0% means no effect; nearly all actives have a fitted effect of over 50% in size
Gal4-VP16 FLuc: VP16 counterscreen qHTS for inhibitors of ROR gamma transcriptional activity; Drosophila S2 Gal4-VP16 UAS-luciferase, luminescence, 20 h; 3.5% of 310,000 active; Potency, µM (series often up to 53.6 µM), for the others: top-dose activity, negative = inhibition, usual class: inhibitors;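 further: Gal4-VP16 expression switched on by copper sulfate through the metallothionein promoter; potency means the concentration at half of the fitted maximal effect; on the % scale 0 is the no-effect control and ±100 the full control effect; nearly all actives have a fitted effect of over 50% in size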
RORgamma inh: qHTS for inhibitors of ROR gamma transcriptional activity | Nuclear receptor ROR-gamma (Mus musculus), P51450 | Drosophila S2 Gal4-RORgamma UAS-luciferase reporter, 20 h | Potency, µM (highest dose often 53.6 µM), inactives show at the top dose activity change, negative = inhibition, most hits filed as inhibitors | 5.4% of 310,000 active | AID 2551, 2010; further: potency means the concentration at half of the fitted maximal effect; on the % scale 0 is the no-effect control and ±100 the full control effect; nearly all actives have a fitted effect of over 60% in size
Target sequence (P51450 whole entry, looked up, the tested form may be a part): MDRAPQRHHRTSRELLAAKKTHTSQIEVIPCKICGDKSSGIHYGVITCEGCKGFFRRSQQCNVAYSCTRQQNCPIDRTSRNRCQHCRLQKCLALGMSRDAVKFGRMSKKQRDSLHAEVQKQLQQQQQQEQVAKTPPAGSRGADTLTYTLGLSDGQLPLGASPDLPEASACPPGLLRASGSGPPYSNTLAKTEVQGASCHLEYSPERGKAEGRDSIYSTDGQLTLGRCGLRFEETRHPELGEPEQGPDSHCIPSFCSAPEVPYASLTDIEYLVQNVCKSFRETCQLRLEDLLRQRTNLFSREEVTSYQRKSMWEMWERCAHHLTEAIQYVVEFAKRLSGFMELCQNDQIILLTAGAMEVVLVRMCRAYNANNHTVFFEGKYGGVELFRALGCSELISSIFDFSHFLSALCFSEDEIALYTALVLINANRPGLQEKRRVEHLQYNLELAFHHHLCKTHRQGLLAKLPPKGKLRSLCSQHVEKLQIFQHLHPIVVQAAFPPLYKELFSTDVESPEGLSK
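Drosophila Schneider cells stably carrying a metallothionein-driven Gal4 DBD–ROR gamma fusion and a UAS-Photinus luciferase reporter were exposed to compound for 1 hr, then induced with copper sulfate (700 uM final) for 20 hr at ambient temperature before luminescence reading.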
SW480 rereplic: A quantitative high throughput screen for small molecules that induce DNA re-replication in SW480 colon adenocarcinoma cells. SW480 DNA re-replication, Hoechst DNA content imaging, 48 h. Potency, µM (highest dose often 46.1 µM), without a hit: top-dose re-replication activation, most hits filed as activators. 1.8% of 340,000 active; further: potency means the concentration at half of the fitted maximal effect; % of control where 0% means no effect; nearly all actives have a fitted effect of over 55% in size
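Image-based read-out: total Hoechst fluorescence of nuclei (405 nm excitation, 500-530 nm emission), with hits raising the fraction of high-intensity nuclei. SW480 colon cells incubated 48 hr with compounds at 37 C.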
IL-1B inflam inh: qHTS for Inhibitors of Inflammasome Signaling: IL-1-beta AlphaLISA Primary Screen. THP-1 LPS/ATP IL-1B secretion, AlphaLISA, 16 h; hits give low values. activity change, % at 57.5 µM. 4.7% of 360,000 active. AID 743279, 2014; in the data active means activity change below about -50%; inconclusive means mostly about -30% to -49%; further: on the % scale 0 is the no-effect control and ±100 the full control effect
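THP-1 cells pretreated 1 hr with compounds (up to 57.5 uM final), then stimulated with LPS (250 ng/mL final) plus ATP (1.25 mM final); secreted IL-1B measured by AlphaLISA after 16 hr, decreased signal indicating inhibition.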
Numbers without * were called inactive; [ ] = remark or other dose. Unless noted, the call rests on the fitted dose curve; in most records, active means well fitted curve in the direction sought with a large enough effect; inconclusive means small, poorly fitted or top-dose-only effect, or another doubt; inactive means no such curve, though single readings can be large; an effect the other way counts as inactive or inconclusive.

What do the screens show for `COc1ccccc1NC(=O)NNC(=O)c1ccc2ccccc2c1O`?
MCF10A rerep: -0.4%; Gal4-VP16 FLuc: -4.3%; RORgamma inh: -22.9%; SW480 rereplic: 3.1%; IL-1B inflam inh: 48.0

What do the screens show for `O=C(NNC(=S)NC(=O)c1ccccc1)c1cccc([N+](=O)[O-])c1`?
MCF10A rerep: -1.8%; Gal4-VP16 FLuc: 11.2µM*; RORgamma inh: 7.94µM*; SW480 rereplic: 2.7%; IL-1B inflam inh: 36.4

How did Cc1[nH][nH]c(=O)c1C(c1ccc(-c2cccc(C(=O)O)c2)o1)c1c(C)[nH][nH]c1=O do in these assays?
MCF10A rerep: 3.1%; Gal4-VP16 FLuc: -3.4%; RORgamma inh: 5.9%; SW480 rereplic: -15.0%; IL-1B inflam inh: 6.2

Results for CCCn1c(SCC(=O)c2cc(C)n(-c3ccc4c(c3)OCO4)c2C)n[nH]c1=O ?
MCF10A rerep: 14.1%; Gal4-VP16 FLuc: inconclusive; RORgamma inh: inconclusive; SW480 rereplic: -3.1%; IL-1B inflam inh: 8.6

What do the screens show for `C/C=C/C1Oc2ccc(OC)cc2N2C(=O)C(C)C(OCOC)C12` (stereo not given)?
Gal4-VP16 FLuc: -0.5%[10 µM]; RORgamma inh: 0.5%[10 µM]

How did CC(=O)c1ccc(OCCCOc2cccc3cccnc23)cc1 do in these assays?
MCF10A rerep: 13.0%; Gal4-VP16 FLuc: 27.2%; RORgamma inh: inconclusive; SW480 rereplic: inconclusive; IL-1B inflam inh: -69.8*

Results for COc1ccc(/C=N\NC(=O)c2cc(O)c(O)c(O)c2)cc1COc1ccc(C(=O)OCC(C)C)cc1 ?
MCF10A rerep: 41.3%; Gal4-VP16 FLuc: -22.3%; RORgamma inh: -8.0%; SW480 rereplic: -7.8%; IL-1B inflam inh: 57.7

How did Cc1ccc(Oc2ccc(S(=O)(=O)NCC(C)(C)N3CCOCC3)cc2)cc1 do in these assays?
MCF10A rerep: 20.6µM*; Gal4-VP16 FLuc: -1.9%; RORgamma inh: 4.5%; SW480 rereplic: -10.6%; IL-1B inflam inh: 8.0

Results for CC(C)Oc1ccccc1OCCCOc1cccc2cccnc12 ?
MCF10A rerep: inconclusive; Gal4-VP16 FLuc: -27.5%; RORgamma inh: 14.1µM*; SW480 rereplic: -12.8%; IL-1B inflam inh: inconclusive

What do the screens show for `CC(C)c1ccc(N2C=Nc3ccc(C(C)C)cc3C2)cc1`?
MCF10A rerep: inconclusive; Gal4-VP16 FLuc: inconclusive; RORgamma inh: 7.94µM*; SW480 rereplic: 7.3%; IL-1B inflam inh: -96.9*

What do the screens show for `COc1ccccc1NC(=S)NCC1CCCCC1`?
MCF10A rerep: inconclusive; Gal4-VP16 FLuc: 12.6µM*; RORgamma inh: 4.47µM*; SW480 rereplic: 9.2µM*; IL-1B inflam inh: -0.4

Results for COc1cccc(C(C)NC(=O)C2CCCC2)c1 (stereo not given) ?
MCF10A rerep: 1.6%; Gal4-VP16 FLuc: -4.8%; RORgamma inh: -12.9%; SW480 rereplic: -3.2%; IL-1B inflam inh: 22.8

What do the screens show for `Cc1ccccc1NC(=O)CN1CCC(C(=O)c2ccc3c(c2)OCCO3)CC1`?
MCF10A rerep: 3.3%; Gal4-VP16 FLuc: -5.9%; RORgamma inh: 15.4%; SW480 rereplic: 28.6%; IL-1B inflam inh: 13.5

What do the screens show for `O=C(Cc1ccccc1)NCc1cccnc1`?
MCF10A rerep: 1.7%; Gal4-VP16 FLuc: 14.6%[10 µM]; RORgamma inh: 32.2%; SW480 rereplic: -4.6%; IL-1B inflam inh: 4.9

Results for Nc1nc(CN2CCCCCC2)nc(Nc2ccccc2)n1 ?
MCF10A rerep: 9.7%; Gal4-VP16 FLuc: -0.6%[0.365 µM]; RORgamma inh: -30.4%; SW480 rereplic: -6.1%; IL-1B inflam inh: 2.3

What do the screens show for `Cc1ccc2c(c1C)-c1c(ccc(C)c1C)C(=O)C2=O`?
MCF10A rerep: 4.11µM*; SW480 rereplic: 3.26µM*; IL-1B inflam inh: -85.3*

Results for COc1ccc(-c2c(C)nn3c(N4CCCCCC4)cc(C)nc23)cc1OC ?
MCF10A rerep: inconclusive; Gal4-VP16 FLuc: -15.8%; RORgamma inh: inconclusive; SW480 rereplic: 2.3%; IL-1B inflam inh: -82.4*

How did O=C(Cc1ccccc1)Nc1ccnn1C1CCN(Cc2nccs2)CC1 do in these assays?
MCF10A rerep: 22.0%; Gal4-VP16 FLuc: 7.0%; RORgamma inh: 2.1%; SW480 rereplic: -9.4%; IL-1B inflam inh: 0.0

Results for COc1ccc(-c2c(C)nn3c(N4CCOCC4)cc(C)nc23)cc1OC ?
MCF10A rerep: 14.4%; Gal4-VP16 FLuc: -5.1%; RORgamma inh: -10.4%; SW480 rereplic: -6.8%; IL-1B inflam inh: -12.7

What do the screens show for `Cc1ccc(S(=O)(=O)Nc2ccc3c(c2)n(C)c(=O)n3C)cc1`?
MCF10A rerep: 16.6%; Gal4-VP16 FLuc: inconclusive; RORgamma inh: 35.4%; SW480 rereplic: 0.5%; IL-1B inflam inh: -3.0

Results for COc1ccccc1CNCC(=O)Nc1cc(S(=O)(=O)N2CCCCCC2)ccc1Cl ?
MCF10A rerep: 6.4%; Gal4-VP16 FLuc: 10.7%; RORgamma inh: inconclusive; SW480 rereplic: inconclusive; IL-1B inflam inh: -8.5

Results for Cc1cccc(NS(=O)(=O)c2ccc(Br)s2)n1 ?
MCF10A rerep: -0.4%; Gal4-VP16 FLuc: 0.6%; RORgamma inh: 15.7%; SW480 rereplic: -7.9%; IL-1B inflam inh: 0.0

Results for COc1cccc(CN(C)C(=O)CNC(=O)c2cccs2)c1OC ?
MCF10A rerep: -2.8%; SW480 rereplic: 3.3%; IL-1B inflam inh: 3.5

How did Cc1ccccc1OCCNc1cc(N2CCN(CCO)CC2)ccc1[N+](=O)[O-] do in these assays?
MCF10A rerep: 17.7%; Gal4-VP16 FLuc: -11.8%; RORgamma inh: -3.8%; SW480 rereplic: 0.1%; IL-1B inflam inh: -76.3*

Results for COc1ccc(NC(=O)c2cccc(N3C(=O)c4cccc([N+](=O)[O-])c4C3=O)c2)cc1 ?
MCF10A rerep: 14.4%; Gal4-VP16 FLuc: -9.3%; RORgamma inh: -40.6%; SW480 rereplic: 5.2%; IL-1B inflam inh: -20.4

What do the screens show for `Cc1cccc(CNc2cc(-c3ccc(C(=O)N(C)C)cc3)ncn2)c1`?
Gal4-VP16 FLuc: -10.4%; RORgamma inh: 18.8%

Results for COc1ccc2c(c1)CCCC(Br)C2=O (stereo not given) ?
MCF10A rerep: inconclusive; SW480 rereplic: 18.4µM*; IL-1B inflam inh: -66.8*

How did C=C(C)C(=O)/C=C/c1ccc(C(F)(F)F)cc1 do in these assays?
Gal4-VP16 FLuc: 4.8%; RORgamma inh: -25.5%

Results for C(=Nc1ccc(Nc2ccccc2)cc1)c1ccc2ccccc2c1 ?
MCF10A rerep: 27.8%; Gal4-VP16 FLuc: 12.6µM*; RORgamma inh: inconclusive; SW480 rereplic: 23.8%; IL-1B inflam inh: -68.7*

Results for Cc1nc2ccc(C(=O)NCCCN3CCCC3=O)cn2c1N(C)C(=O)CCc1ccccc1 ?
IL-1B inflam inh: -8.5

How did CC(C)C[C@H]1CN=C(Nc2ccccc2)N1CCCC1CCCCC1 do in these assays?
MCF10A rerep: -1.0%; Gal4-VP16 FLuc: -5.4%; RORgamma inh: 18.3%; SW480 rereplic: 8.1%; IL-1B inflam inh: -63.1*

Results for CCOC(=O)c1cc(-c2ccccc2)nc2nc(N(CC)CC)sc12 ?
MCF10A rerep: 5.17µM*; Gal4-VP16 FLuc: inconclusive; RORgamma inh: 22.6%; SW480 rereplic: inconclusive; IL-1B inflam inh: -53.9*

Results for COc1ccc([N+](=O)[O-])cc1/C=N/NC(=O)CNC(=O)c1cccc(F)c1 ?
MCF10A rerep: 6.7%; Gal4-VP16 FLuc: inconclusive; RORgamma inh: 10µM*; SW480 rereplic: 19.8%; IL-1B inflam inh: 46.5

Bioassay records: PubChem, National Center for Advancing Translational Sciences (NCATS)
